# From ChEMBL document CHEMBL3988442, “University of Dundee, Small-Polar-MMV Screening Library” (2021)
# Among all 48,000 compounds or so, about 13,000 (27%) showed an effect of 50% or more. Some of the results follow.
# Test system: Wolbachia pipientis
# Test: Anti-Wolbachia Cell-Based Screen
# Type: functional
# Set-up: scale not given: in the data most compounds retested in dose-response had high values
# Conditions: 5 µM
row,SMILES,Percent Effect [%]
1,Cc1noc([C@@]23CCO[C@@H]2CCN(CC2CCOCC2)C3)n1.O=C(O)C(F)(F)F,-22.2
2,CCc1c(C)sc2ncnc(N3CCN(C4CCOCC4)CC3)c12,8.782
3,CC(C)COCC(NC(=O)c1ccccn1)c1ccco1 (configuration not stated),12.33
4,Cn1cnc2c1CCN(CC(=O)N(Cc1ccccc1F)C1CC1)C2,-0.08141
5,CCN1C[C@@H]2CN(C(=O)C3CC=CC3)C[C@@H]2C1=O,14.39
6,CCN1CCC(NC(=O)CN2CCc3c(ncn3C)C2)CC1,-0.1158
7,CN1CCN(S(=O)(=O)c2ccc3c(c2)CN(C(=O)C(C)(C)C)CC3)CC1,-9.365
8,CNC(=O)c1nc2c(s1)CCN(C(=O)c1cccc(OC)c1)CC2,-8.352
9,O=C1CC(c2ccco2)c2sc(C(=O)O)c(-c3ccccc3)c2N1 (configuration not stated),3.632
10,CC(C)(C)Cc1nnc(NCc2cccc(C#N)c2)o1,-57.27
11,CNC(=O)[C@@H]1CN(C(=O)C(C)C)C[C@H]1c1ccnc(N2CCCC2)n1.Cl,109.4
12,[O-][S+](Cc1c(F)cccc1Cl)Cc1nnnn1C1CC1 (configuration not stated),117.1
13,CC(=O)N1[C@H](Cn2cncn2)C[C@@H]2CN(CC3CC3)CC[C@@H]21.O=C(O)C(F)(F)F,-0.2509
14,CC(C)(C)CN1CCC(c2nccnc2Nc2cnccn2)CC1,104.1
15,COc1ccccc1CN1CCC(O)(Cn2ccc3ncccc32)CC1,82.78
16,CN(C)C[C@@H]1[C@H]2CN(C(=O)c3cc(=O)[nH]c4ccc(F)cc34)C[C@@H]12,-6.499
17,CS(=O)(=O)NC[C@]12COC[C@H]1CN(C(=O)CC1CCCC1)C2,102.4
18,Cc1nnsc1C(=O)N1CCCC(c2nccn2Cc2cscn2)C1 (configuration not stated),19.06
19,CN(C)[C@@H]1CCN(c2ncc(F)cn2)[C@H]1Cc1ccncc1.O=C(O)C(F)(F)F.O=C(O)C(F)(F)F,2.593

row,SMILES,Percent Effect [%]
1,CSCCC(C)NC(=O)N1CCSC(C)(C)C1 (configuration not stated),17.63
2,O=C(Cc1ccsc1)N1CCCC2(COCCN(CC3CC3)C2)C1.O=C(O)C(F)(F)F (configuration not stated),-6.273
3,O=C(O)C(F)(F)F.O=S(=O)(C1CC1)N1CCCn2cnc(COc3cccnc3)c2C1,121.6
4,Cn1cc(-c2nc3c(cc2C(=O)O)CCN(C(=O)C2CC2)CC3)cn1.O=C(O)C(F)(F)F,-6.455
5,CN(C)C(=O)[C@H]1C[C@@H]2CCN(C3CCOCC3)C[C@@H]2O1.O=C(O)C(F)(F)F,90.19
6,N#Cc1c(F)cccc1NCCCOCC1CCOC1 (configuration not stated),-17.11
7,CS(=O)(=O)c1ccc2c(c1)nc1n2[C@@H](CNCc2cccnc2)COC1,6.164
8,NCC1Cc2cc(-c3nccc(N4CCC(O)CC4)n3)cc(F)c2O1 (configuration not stated),-9.833
9,Cc1ccc(CN2C(=O)CC[C@]23CC[C@@H](NCC2CCOC2)CC3)cc1.O=C(O)C(F)(F)F (some centres not stated),-23.04
10,O=C([C@@H]1CCCO1)N1CCOCC2(CCN(Cc3cccnc3)C2)C1 (some centres not stated),95.11
11,CCN(Cc1nccn1C)C(=O)c1ccc(NCCc2c[nH]cn2)nc1,-4.233
12,CC(NCC1CCN(CCO)CC1)c1ccc(OC(F)(F)F)cc1 (configuration not stated),5.514
13,CNC(=O)[C@@]12CCC3(CCN(S(=O)(=O)C4CC4)CC3)[C@@H]1CN(C(C)=O)C2,108
14,Cc1ccnn1CC(=O)Nc1cc(-c2ccncc2)[nH]n1,-6.833
15,CN(C)C(=O)c1n[nH]c2c1CN(CC1CCC1)C2.O=C(O)C(F)(F)F.O=C(O)C(F)(F)F,93.12
16,CCC(C)C(=O)N(Cc1ccccn1)C1CC1 (configuration not stated),-10.35
17,O=S(=O)(Nc1cnc(N2CCCC2)nc1)c1ccc(C(F)(F)F)cc1,2.34
18,CS(=O)(=O)NC[C@]12COC[C@H]1CN(C(=O)C1CC(F)(F)C1)C2,112.2
19,Cc1nc(O)cc(C2CCN(C(=O)CN(C)c3ccccc3)CC2)n1,-2.835

row,SMILES,Percent Effect [%]
1,COCCn1cnnc1CN(C)c1nc(N)nc2c1CCCC2,15.13
2,CCN(C(=O)C1CCC1)C(c1cccnc1)c1ccc2c(c1)CCO2 (configuration not stated),-9.854
3,O=C(NCC(c1ccccc1)N1CCOCC1)Nc1cn[nH]c1 (configuration not stated),127.8
4,COc1ccc2c(c1)OCC(Cc1cc(N3CCCC3)cnn1)C2 (configuration not stated),-5.296
5,Cc1nc(Cn2c3c(ccc2=O)CC(NC(C)C)CC3)cs1.O=C(O)C(F)(F)F.O=C(O)C(F)(F)F (configuration not stated),95.6
6,Cc1ccc(C)c(-n2ncc(NC(=O)NC3(C)CCOC3)c2C)c1 (configuration not stated),6.274
7,CS(=O)(=O)N1C[C@@H]2CC[C@H](C1)N(CCC(=O)NCc1ccccc1F)C2,-8.664
8,Cc1ccc(C(=O)NCC2COCCO2)c(=O)[nH]1 (configuration not stated),4.795
9,CS(=O)(=O)NC[C@]12COC[C@H]1CN(C(=O)N1CCCC1)C2,88.05
10,O=C(O)C(F)(F)F.O=C(O)C(F)(F)F.c1ccc(OCC2CC3(CCN(c4ncccn4)CC3)CO2)nc1 (configuration not stated),3.683
11,O=C(c1csc(-c2cnccn2)n1)N1CCCC1Cn1cccn1 (configuration not stated),125.1
12,COc1cc(OC)cc(N2CCC(NCc3cc[nH]n3)C2)c1 (configuration not stated),-8.563
13,O=C(C1=CCCC1)N1CCO[C@H]2[C@@H](OCC3CC3)CC[C@@H]21,-8.51
14,NC(=O)NC(=O)CCSCc1coc(-c2ccc(F)cc2)n1,75.11
15,CCOc1cc(C)nc(N2CCN(Cc3nccn3CC)CC2)n1,-15.08
16,CNC(=O)c1cccc(CCNC(=O)N2CCc3ccccc3C2)c1,1.406
17,COc1cccc(CC(=O)NCC(Cc2ccc(F)cc2)C(N)=O)c1 (configuration not stated),112.8
18,Cc1cc(=O)n(C)cc1NC(=O)Cc1cccc(F)c1,-4.709
19,c1ccc(CCn2cc(-c3nc(CN4CCOCC4)no3)nn2)cc1,7.795
